Here are results for 9 molecules from PubChem BioAssay (NCI).

Holding throughout (assay): NCI-60 one-dose screen, 48 h (100 = growth as untreated, 0 = no growth, -100 = all killed)
Common to all, as to settings: 10 µM unless noted

In assay [1] the test system is SR leukemia.
Assay [2] deals with RPMI-8226 leukemia.
For assay [3], the system named is OVCAR-8 ovarian.
For assay [4], the system named is OVCAR-4 ovarian.
The test system of assay [5] is SK-OV-3 ovarian.
Assay [6] deals with IGROV1 ovarian.
Assay [7] relates to OVCAR-3 ovarian.
The subject of assay [8] is HS 578T breast.
Assay [9] concerns NCI/ADR-RES ovarian.
The subject of assay [10] is T-47D breast.
Assay [11] relates to BT-549 breast.
Assay [12] relates to MDA-MB-435 melanoma.
Assay [13] has as its system SW-620 colon.
Assay [14] has as its system HCT-116 colon.
Assay [15] concerns HCC-2998 colon.
Assay [16] deals with KM12 colon.
Assay [17] relates to MDA-MB-468 breast.
Assay [18] deals with MCF7 breast.
Assay [19] concerns OVCAR-5 ovarian.

This is part of a sample that, as a whole, favours compounds with a hit. Of some 83,000 tested, about 20% had one in any assay.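 Testing used 96-well plates and a 48-hour single-concentration exposure. Example: -40 means 40% of the starting cells died.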 A number with no mark means an inactive call. Active and inactive are the calls of the source. The calls were made as follows: active = growth percent below 10; inactive = the rest.

Regarding `CC1=C(C#N)C2=NNCC(c3ccccc3)=NN2C(c2ccccc2)=C1`, the growth in assay [1] was 96%; in assay [2], 110%; in [3] it was 111%; in assay [4], 112%; in [5], 101%; in assay [6], 109%. Besides, the growth is 111% in assay [7]; 107% in assay [8]; 112% in assay [9]; 98.8% in [10]; 104% in assay [11]; 106% in [12]. For the same molecule, the growth in [13] was 98%; in assay [14], 101%; in [15] it was 118%; in [16], 107%; in [17] it was 124%.

`COc1ccc(/C=C2\C(=N)N=C(SCc3nc4ccccc4[nH]3)NC2=O)cc1`: the growth is 103% in [1]; 95.8% in [2]; 107% in assay [3]; 102% in assay [4]; 116% in assay [5]; 114% in assay [6]. Moreover, the growth is 110% in assay [7]; 99.5% in [8]; 104% in assay [9]; 87.9% in assay [10]; 106% in assay [11]; 105% in assay [12]. In addition, the growth is 98.8% in assay [13]; 99.1% in [18]; 105% in [14]; 116% in assay [15]; 105% in assay [16]; 119% in assay [17].

As for `O=C1Nc2cc(Cl)ccc2/C1=C/c1cccc(OCc2ccccn2)c1`, the growth in assay [1] is -0.484% (active); in assay [2], -5.52% (active); in assay [3] it was -21% (active); in assay [19], -7.05% (active); in assay [5], 52.1%; in assay [6] it was 17.2%. Moreover, the growth in assay [7] is 23.5%; in [9] it was -16.7% (active); in assay [10], 26%; in [11], -12.6% (active); in assay [12], -39.9% (active); in [18] it was 7.87% (active). Also, the growth in assay [14] was 0.558% (active); in assay [15], 28.9%; in [16], 19.4%; in assay [17], 1.49% (active).

Take `Cn1cc(-c2cc(N)n3nc(-c4cn(C)c5ccccc45)cc3n2)c2cc(Br)ccc21`: the growth in assay [1] is 7.44% (active); in [2] it was 0.257% (active); in assay [3] it was -91.9% (active); in assay [4], -25.6% (active); in assay [5], 38.9%; in assay [6] it was -3.64% (active). For the same molecule, the growth was -46.3% (active) in assay [7]; -7.42% (active) in assay [8]; -13.9% (active) in [9]; -37.7% (active) in assay [10]; 38% in [11]; -72.6% (active) in assay [12]. Further, the growth in [13] is -10.6% (active); in [18], -74.1% (active); in [14], -92.9% (active); in assay [15], -70.2% (active); in [16], -60.4% (active); in assay [17], -24.9% (active).

For the molecule `Cn1cc(-c2cc3nc(-c4cn(C)c5ncccc45)cc(N)n3n2)c2ccccc21`, the growth in assay [1] is -28.8% (active); in assay [2], -19.1% (active); in [3], 10.2%; in assay [19], 48.9%; in assay [5], 42.8%; in assay [6], 0.888% (active). The growth is 6.85% (active) in assay [7]; -13% (active) in [8]; 35.1% in assay [10]; -34.7% (active) in [11]; 29.7% in [12]; 20.2% in assay [13]. The growth in assay [14] is -20% (active); in assay [15], 5.15% (active); in assay [16] it was 36.2%; in assay [17], -24.7% (active).

As to `CCN(CC)c1ccnc(CNCCSC(c2ccccc2)(c2ccccc2)c2ccc(C)cc2)c1`, the growth in [1] was -60.8% (active); in assay [2] it was -42% (active); in assay [3] it was -90.3% (active); in assay [19], -70.6% (active); in assay [5], -87.4% (active); in assay [6], -30.9% (active). Moreover, the growth in assay [7] is -88.4% (active); in [8], -49.3% (active); in assay [9] it was -84.3% (active); in assay [11], -91.9% (active); in assay [12] it was -90.6% (active); in [13], -72.2% (active). Also, the growth in assay [18] is -82.4% (active); in [14], -88.2% (active); in assay [15] it was -96.4% (active); in [16], -83.9% (active); in assay [17] it was -92.3% (active).

With `O=C(COc1ccc(NC(=O)Nc2ccc(Cl)c(Cl)c2)cc1)N=Nc1c(O)[nH]c2ccc(Cl)cc12`, the growth is 3.93% (active) in assay [1]; 6.94% (active) in [2]; -48.4% (active) in assay [3]; -16.6% (active) in assay [4]; -22.2% (active) in assay [5]; -48.6% (active) in [6]. In addition, the growth in assay [7] was -81.7% (active); in [8], -13.7% (active); in [9] it was 85.2%; in assay [10] it was -13% (active); in [11] it was -71.7% (active); in [12] it was -61.4% (active). Also, the growth was -46.9% (active) in [13]; 3.54% (active) in [18]; -53.5% (active) in [14]; -51.4% (active) in [15]; -87.9% (active) in [16]; -51% (active) in [17].

`Cc1cc2nc3c4ccccc4n(CCCN(C)C)c3nc2cc1C`: the growth is 3.07% (active) in assay [1]; -26.1% (active) in [2]; 6.13% (active) in assay [3]; 9.07% (active) in assay [19]; 8.14% (active) in assay [5]; -10.5% (active) in assay [6]. For the same molecule, the growth in assay [7] was -14.2% (active); in assay [8], -10.7% (active); in [9], 1.96% (active); in assay [10] it was -10.7% (active); in [11], -78.2% (active); in [12], -93% (active). The growth in [13] is -16.3% (active); in assay [18], -30% (active); in [15] it was -81.4% (active); in assay [16] it was -8.99% (active); in assay [17], -56.9% (active).

As for `Cc1ccc2c(N)c(C(=O)Nc3ccc(OC(F)(F)F)cc3)sc2n1`, the growth was 56.5% in assay [1]; 46.9% in assay [2]; 76.2% in assay [3]; 84.5% in [19]; 68.2% in assay [5]; 61.5% in assay [6]. Also, the growth in assay [7] is 83%; in [10], 27.3%; in assay [11], 86.8%; in [12], 68.9%; in [18], 39.4%; in [15] it was 90.9%. The values for the growth in assay [16] and in assay [17] were 66.5% and 15.9%, respectively.
